Mtb hypoxia inh = inhibitors of hypoxia-regulated fluorescent reporter in Mycobacterium tuberculosis; M. tuberculosis hypoxia-regulated fluorescent reporter, fluorescence; fluorescence inhibition, % (no concentration beside the values); hit rate 0.1% among 300,000; AID 1159583; in the data active = fluorescence inhibition mostly above about 23%, no sharp cut-off; inactive = mostly below about 17%
Mtb FBA inh = Mtb fructose-bisphosphate aldolase inhibition; P9WQA3; purified M. tuberculosis FBA, fluorescence read-out; inhibition, % at 1 µM; hit rate 2.3% among 360,000; AID 588726;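 also: 0% = vehicle and 100% = reference inhibitor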
PrPC surface inh = cell surface PrPC inhibition, primary TR-FRET screen; P04156; TR-FRET read-out; inhibition, % at 13.8 µM; hit rate 0.43% among 370,000; AID 720596; in the data active = inhibition above about 24%; also: 0% = median of the test wells and 100% = reference compound wells
PrP 5UTR inh = suppresses PrP 5' UTR mRNA reporter expression; cell-based PrP 5' UTR mRNA reporter, plate reader; inhibition, % (no concentration beside the values); hit rate 0.35% among 340,000; AID 488862; in the data active = inhibition above about 52%; also: 0 = median of the neutral control wells
GDH-TPI counter-1 = inhibits GDH-TPI coupling enzymes, artifact for Mtb FBA screen; hit rate 1.2% among 360,000; GDH-TPI coupled enzyme counterscreen, NADH absorbance; AID 588335; inhibition, % at 4.8 µM; in the data active = inhibition above about 30%;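 also: 0% = DMSO wells and 100% = wells lacking the enzyme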
Yp Topo-I inh = inhibitors of Yersinia pestis topoisomerase I. Y. pestis Topo-I cleavage product accumulation, plate reader. activity, % at 10 µM. hit rate 0.064% among 360,000. AID 504884; in the data active = activity above about 50%, passing the limit was not always enough
Mtb FBA confirm = Mtb FBA inhibition, confirmed; shares compounds with Mtb FBA inh; inhibition, % at 1 µM; purified M. tuberculosis FBA, fluorescence read-out; AID 651616; hit rate 78% among 5,600;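 also: 0% = vehicle wells and 100% = reference inhibitor wells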
GDH-TPI counter-2 = GDH-TPI inhibition counter-screen for FBA inhibitors; shares compounds with Mtb FBA inh; GDH-TPI coupled enzyme counterscreen, fluorescence; inhibition, % at 1 µM; hit rate 81% among 5,600; AID 652141; in the data active = inhibition above about 10%
PrPC TRFRET cf = cell surface PrPC inhibition, TR-FRET confirmation | cell surface PrPC level | hit rate 65% among 1,500 | shares compounds with PrPC surface inh | inhibition, % at 13.8 µM; in the data active = inhibition above about 25%
LD9 tox = kills or reduces viability of LD9 cells in PrPc counter-screen; shares compounds with PrPC surface inh; AID 743201; LD9 cells cytotoxicity, luminescence viability; hit rate 29% among 1,500; inhibition, % at 13.8 µM; in the data active = inhibition above about 9.5%
* = called active by the depositor; . = no result shown; + = active, no number. An excerpt weighted towards active compounds, which were near 3.8% of everything screened. Rule as the data show it, unless noted: active = inhibition above about 27%; inactive = the rest.

SMILES	Mtb hypoxia inh	Mtb FBA inh	PrPC surface inh	PrP 5UTR inh	GDH-TPI counter-1	Yp Topo-I inh	PrPC TRFRET cf	LD9 tox	others
NC(=NO)C(c1ccccc1)c1ccccc1	11.1	.	.	.	.	.	.	.
CC1=C(O)C(=O)C=C2C1=CC=C1C2(C)CCC2(C)C3CC(C)(C(=O)O)CCC3(C)CCC12C (stereo unspecified)	.	-3.2	62.2*	24.3	5.0	10.7	89.4*	97.5*
CC1CN(C(C)CO)C(=O)c2cc(NS(=O)(=O)c3ccccc3)ccc2OC1CN(C)C(=O)Nc1ccccc1 (stereo unspecified)	3.0	.	.	.	.	.	.	.
O=C(CN1CCCCC1)Nc1c2c(nc3ccccc13)N(c1ccccc1)CC2	2.5	79.6*	44.0*	-15.3	3.0	34.9	102.2*	11.6*	Mtb FBA confirm=151.7*;GDH-TPI counter-2=125.0*
Cc1cc(C(=O)NNc2ccc(Cl)cc2)no1	.	-3.1	30.9*	-63.4	-9.0	-5.4	33.2*	-1.6
COc1ccccc1/C=C/C=N/n1c(-c2ccc(C)cc2)n[nH]c1=S	.	-0.1	6.3	-48.0	16.2	9.9	.	.
CCCNC(=O)N1C2CCC1C(C(=O)OC)=C(c1c(C)noc1C)C2 (stereo unspecified)	5.2	.	.	.	.	.	.	.
COc1ccc(C[C@@H]2OC3(C=CC(=O)C=C3)O[C@H]2Cc2ccc(OC)cc2)cc1	.	-1.1	.	-55.0	-8.7	26.3	.	.
C=CC(CC(C)C)N(Cc1ccccc1)S(=O)(=O)N(Cc1ccc(OC)cc1)C(C=C)CC(C)C (stereo unspecified)	5.7	.	.	.	.	.	.	.
CCc1ccccc1Nc1nn2c(=O)c3ccc(C(=O)NCc4ccccn4)cc3nc2s1	8.7	0.4	38.0*	-3.0	15.7	13.9	25.1*	-7.1
COc1ccccc1NC(=O)CSc1ncnc2c1oc1ccccc12	3.9	-2.9	26.5*	-15.3	-11.4	3.1	20.4	0.5
Brc1c(CSc2nc3ccccc3o2)nc2ncccn12	.	62.6*	49.0*	-54.3	12.3	0.8	47.4*	-6.3	Mtb FBA confirm=63.4*;GDH-TPI counter-2=42.9*
Cc1cc(C)nc(SCc2ccc(C(=O)NN=Cc3ccccn3)cc2)n1	9.6	.	.	.	.	.	.	.
CCc1ccc(-c2nc3ccc(Br)cc3c(C(=O)O)c2C)s1	8.5	38.2*	47.8*	-25.7	17.9	14.3	83.7*	-3.2	Mtb FBA confirm=60.5*;GDH-TPI counter-2=44.9*
O=c1oc2ccccc2c(O)c1[C@H]1c2ccc(O)cc2Oc2c1c(=O)oc1ccccc21	-4.7	-0.5	41.5*	-21.6	22.8	-6.4	56.6*	-10.1
O=C(CSc1nc2ccccc2c(=O)[nH]1)NC1CCCCC1	.	.	13.7	.	.	.	.	.
COc1cc(C=Nn2c(-c3ccc4c(c3)NC(=O)CO4)csc2=Nc2cccc(C)c2)ccc1O	-1.0	.	.	.	.	.	.	.
Cc1c(Br)c(=O)oc2cc(OCC(=O)N3C[C@H]4C[C@@H](C3)c3cccc(=O)n3C4)ccc12	.	39.6*	37.8*	-5.4	21.6	4.3	54.6*	-3.1	Mtb FBA confirm=54.3*;GDH-TPI counter-2=64.5*
CC=CC=CC(=O)Nc1cccc(C2=NOC3(C2)CC(C(N)=O)N(C(=O)c2cc([N+](=O)[O-])cc([N+](=O)[O-])c2C)C3)c1 (stereo unspecified)	11.2	.	.	.	.	.	.	.
COCCn1cc(C(=O)N2CCC3(CC2)OCCO3)c2c3ccccc3n(C)c2c1=O	4.7	37.5*	1.4	-18.8	12.8	7.2	.	.	Mtb FBA confirm=144.3*;GDH-TPI counter-2=120.1*
COc1ccc(C=NNc2nc(N3CCCC3)nc(N3CCCC3)n2)cc1	7.4	.	.	.	.	.	.	.
Cc1onc(-c2ccccc2Cl)c1C(=O)Nc1nnc(-c2ccc(Br)cc2)s1	-6.2	92.0*	26.3*	-10.8	36.5*	-0.4	40.6*	-4.7	Mtb FBA confirm=118.6*;GDH-TPI counter-2=99.0*
C/C(C=NNC(=O)CN1CCN(S(=O)(=O)c2ccc(C)cc2)CC1)=C\c1ccccc1	-2.1	.	.	.	.	.	.	.
Cc1cc2cc(CNC(=O)C3CCCC3)ccc2n1C	5.5	-0.1	44.3*	-30.9	6.6	24.3	4.7	-2.9
CCN(CC)CCN(Cc1cc2cc3c(cc2[nH]c1=O)OCO3)C(=S)NC	-2.5	101.5*	-3.0	-21.6	23.4	4.9	.	.	Mtb FBA confirm=64.2*;GDH-TPI counter-2=54.9*
SMILES	Mtb hypoxia inh	Mtb FBA inh	PrPC surface inh	PrP 5UTR inh	GDH-TPI counter-1	Yp Topo-I inh	PrPC TRFRET cf	LD9 tox	others
Cc1c(C(=O)O)oc2c3c(ccc12)OCCO3	.	59.8*	26.2*	-28.5	8.6	-5.9	30.7*	1.0	Mtb FBA confirm=98.7*;GDH-TPI counter-2=87.0*
c1ccc2[nH]c(CSc3ncnc4c3oc3ccccc34)nc2c1	-9.4	3.1	28.8*	-99.9	10.7	0.9	26.4*	-1.1
O=C(NCc1nc2ccccc2[nH]1)C1=CC(c2ccc3c(c2)OCO3)CC(OCCCCO)O1 (stereo unspecified)	1.2	.	.	.	.	.	.	.
O=C(Nc1cc(S(=O)(=O)N2CCCCC2)ccc1Cl)c1ccccc1NS(=O)(=O)c1ccc(F)cc1	-3.0	32.9*	25.2*	-1.1	8.3	-3.7	33.0*	24.7*	Mtb FBA confirm=-7.1;GDH-TPI counter-2=-6.0
CN(C)CCCNCCCNC(=O)C=NO	9.9	.	.	.	.	.	.	.
Cc1cccc(NCC(=O)NN=Cc2cccn2C)c1	13.6	.	.	.	.	.	.	.
C=C(C)CNC(=S)NN=Cc1c(F)cccc1F	-4.1	.	.	.	.	.	.	.
CC(=O)Oc1cccc(C=NNC(=O)C(=O)NN=Cc2cccc(OC(C)=O)c2)c1	4.1	.	.	.	.	.	.	.
COC(=O)CSc1ccnc2cc(Cl)ccc12	10.5	3.1	68.1*	-11.2	0.7	-16.2	91.9*	-6.0
Cc1cc2nc(-c3ccc(SCC(=O)N4CCN(C(=O)c5ccco5)CC4)nc3)[nH]c2cc1C	-15.9	34.9*	5.7	-41.9	48.2*	3.9	.	.	Mtb FBA confirm=43.9*;GDH-TPI counter-2=27.3*
c1ccc2cc3[nH]c(CNc4nc(N5CCOCC5)nc5c4ncn5-c4ccsc4)nc3cc2c1	.	.	25.4*	.	.	.	37.6*	13.3*
COC(=O)C(C)Oc1ccc(Cc2ncc(C(F)(F)F)cc2Cl)cc1 (stereo unspecified)	11.1	2.6	62.1*	-33.5	-1.7	3.6	0.1	-10.7
O=C(N/N=C/C=C/c1ccco1)c1cnccn1	.	-3.5	3.3	-20.7	16.2	1.8	.	.
c1ccc(CCNc2ccnc3cc4ccccc4cc23)cc1	.	47.0*	80.4*	-39.4	3.5	0.7	23.3	80.2*	Mtb FBA confirm=-1.2;GDH-TPI counter-2=-1.0
CCN1C(=NCC2CC2)NC(c2ccccc2)C(C(=O)OC)=C1C (stereo unspecified)	15.0	.	.	.	.	.	.	.
N#CC1=C(N)NC(=S)C(C(N)=O)C1c1ccc([N+](=O)[O-])cc1 (stereo unspecified)	1.2	5.0	-9.9	-6.3	0.0	1.3	.	.
O=C(NN=Cc1cccc(Br)c1)c1ccc(Cn2cc(Br)cn2)o1	3.5	.	.	.	.	.	.	.
COc1ccc(N2CCN(CCCNC(=O)C3CCC(CNc4nc(=S)[nH]c5ccccc45)CC3)CC2)cc1 (stereo unspecified)	3.9	1.2	32.8*	0.9	4.3	13.0	27.7*	13.9*

Compound activity as filed in PubChem.
